PubChem BioAssay AID2778 (National Center for Advancing Translational Sciences (NCATS), 2010)
Results filed as inconclusive are left out. Values without a mark were called inactive. Activity calls are given as the source filed them. Calls come from the whole dose curve; as a rule, active = well fitted inhibition curve with a large enough effect; inconclusive = small, poorly fitted or top-dose-only effect, or effect the other way; inactive = flat fitted curve, though single readings scatter.

Each compound was assayed against Menin (Homo sapiens) (UniProt O00255) (assay: Confirmation of Inhibitors Targeting the Menin-MLL Interaction in MLL Related Leukemias: Confirmation in an HTRF (commercial TR-FRET) Assay using His-tagged menin and biotin-labeled MLL peptide). Conditions: His-menin / biotin-MLL peptide binding; series mostly up to 126 µM; activity change, negative = inhibition: at the top concentration.
Excerpt: qHTS Assay for Inhibitors Targeting the Menin-MLL Interaction in MLL Related Leukemias
NIH Chemical Genomics Center [NCGC]
NIH Molecular Libraries Probe Centers Network [MLPCN]
Assay Submitter (PI): Jolanta Grembecka, Tomasz Cierpicki, University of Virginia
Translocations of the MLL (Mixed Lineage Leukemia) gene are frequently found in human leukemias affecting both children and adults. Fusion of MLL to one of more than 60 genes results in generation of oncogenic proteins upregulating Hox genes, which are vital to blood cell development. Patients harboring fusion of the MLL gene suffer from aggressive leukemias and respond poorly to available therapies. All of the oncogenic fusion proteins have a preserved N-terminal fragment of MLL that has been identified to interact with menin. It has been recently discovered that association with menin is critical to the leukemogenic activity of the MLL fusion oncoproteins. Selective targeting of the menin-MLL interaction could provide an attractive therapeutic approach to develop novel drugs for MLL-related leukemias. Small molecules blocking the menin-MLL interaction should reverse the oncogenic potential of MLL fusion proteins.
We have developed and optimized a fluorescence polarization-based assay for the identification of Menin-MLL inhibitors. The assay was run employing two different MLL-derived peptides. The present assay uses a 12 amino acid peptide labeled with fluorescein at its N-terminus. This peptide consists of the menin high affinity binding motif from MLL and is potently bound by menin. Another peptide with a mutated sequence, labeled with Texas Red, was used in parallel as a less stringent screen for inhibitors.
The present assay uses an alternate technology to confirm hits from the primary screen - homogeneous time resolved fluorescence (HTRF).
The Menin protein, the MLL-wild type (w.t.) derived peptide (N-terminal 12 amino acids), the MLL-derived peptide labeled with Texas Red and the MLL-w.t. peptide labeled with Fluorescein were kindly supplied by laboratory of Dr. Jolanta Grembecka, University of Virginia. All protein and peptide solutions were stored in single use aliquots at -80C. The Eu3+ Cyrptate-conjugated mouse monoclonal antibody anti-6 Histidine (Eu3+-AB) and the Streptavidin-XL665 conjugate (XL665) were purchased from Cisbio International (Bedford, MA). All antibody and XL665 conjugate solution stocks were stored in single use aliquots at -20C. The Buffer components for all assays were purchased from Sigma-Aldrich (St. Louis, MO) and Invitrogen (Carlsbad, CA).
1. HTRF reaction buffer: 50 mM Tris-HCl pH 7.5, 50 mM NaCl, 1mM DTT.
Before use, 0.05% BSA is added.
2. His6-Menin protein, MLL-w.t. labeled with biotin.
Stored in singe use aliquots at -80C.
3. MLL-w.t. unlabeled peptide as positive control: 10 uM final in HTRF buffer.
1. Prepare His6-Menin at 200 nM, MLL-w.t.-biotin at 80 nM in HTRF buffer.
2. Prepare His6-Menin at 200 nM, MLL-w.t.-biotin at 80 nM and 10 uM MLL-w.t. unlabeled mixture in HTRF buffer.
3. Dispense 10 ul per well of reagent in step 1 in columns 2, 4-24 in a black 384 well plate, dispense 10 ul per well of reagents from steps 2 in column 1. Incubate plate at ambient for 15 minutes.
4. Transfer 1 uL per well of compound to plate and incubate at ambient for 1 hr.
5. Dispense 10uL of the donor (6His-Cryptate, 3.5 nM final conc.) and acceptor (SA_XL, 10nM final conc.) complex in the HTRF buffer with 0.01% BSA. Incubate for 1h.
% is set by controls: 0 for no effect and ±100 for the full control effect; potency is the fitted concentration of half-maximal effect.

Sequence of Menin (Homo sapiens) (O00255 whole entry, looked up): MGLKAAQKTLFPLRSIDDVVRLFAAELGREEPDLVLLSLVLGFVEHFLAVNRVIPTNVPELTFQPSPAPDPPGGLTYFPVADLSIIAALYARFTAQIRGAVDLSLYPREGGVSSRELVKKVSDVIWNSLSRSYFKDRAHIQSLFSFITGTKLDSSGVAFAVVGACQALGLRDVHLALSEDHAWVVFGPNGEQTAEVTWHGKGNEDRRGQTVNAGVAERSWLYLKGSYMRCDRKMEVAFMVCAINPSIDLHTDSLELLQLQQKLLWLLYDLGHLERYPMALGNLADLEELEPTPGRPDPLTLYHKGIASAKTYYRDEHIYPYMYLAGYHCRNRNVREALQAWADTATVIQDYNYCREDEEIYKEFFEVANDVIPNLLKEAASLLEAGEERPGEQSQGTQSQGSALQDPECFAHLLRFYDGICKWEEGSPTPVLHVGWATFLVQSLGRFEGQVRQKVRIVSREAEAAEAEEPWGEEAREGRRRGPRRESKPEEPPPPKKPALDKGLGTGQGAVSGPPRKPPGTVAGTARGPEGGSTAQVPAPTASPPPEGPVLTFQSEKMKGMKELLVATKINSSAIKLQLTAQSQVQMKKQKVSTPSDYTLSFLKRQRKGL

Row | Structure (SMILES) | activity change, negative = inhibition | Potency
1 | CCOC(=O)Cc1csc(NC(=O)c2c(O)c3ccccc3n(CCC(C)C)c2=O)n1 | -27.4% | 
2 | C[N+](C)(C)CC#CCN1CCCC1=O | 1.22% [at 383 µM] | 
3 | O=c1oc2ccccc2c(O)c1C(c1ccccn1)c1c(O)c2ccccc2oc1=O | -2.51% | 
4 | CCOP(=O)(OCC)C(NC(=O)c1ccccc1C)C(Cl)(Cl)Cl (stereo unspecified) | -1.29% [at 383 µM] | 
5 | COc1cc(/C=N/n2cnnc2)ccc1OC(=O)N(C)C | -5.4% [at 383 µM] | 
6 | CCCCn1c(=O)c(C(=O)Nc2ccsc2C(=O)OC)c(O)c2ccccc21 | -11% | 
7 | C[C@@H]1CC[C@@]2(NC1)O[C@H]1C[C@H]3[C@@H]4CC=C5C[C@@H](O)CC[C@]5(C)[C@H]4CC[C@]3(C)[C@H]1[C@@H]2C | 3.39% | 
8 | CC[C@]12C=CCN3CC[C@@]4(c5ccc(OC)cc5N(C)[C@H]4[C@@](O)(C(=O)OC)[C@@H]1OC(C)=O)C32 (stereo partly specified) | 4.48% | 
9 | c1cc2cc(c1)C[n+]1ccc(c3ccccc31)NCc1ccc(cc1)CNc1cc[n+](c3ccccc13)C2 |  | 282 µM (active)
10 | O=C(Nc1ccc2ccccc2c1)c1nn(C23CC4CC(CC(C4)C2)C3)cc1Br | -23.2% | 
11 | Cc1cc(C(=O)NP(=O)(N2CCOCC2)N2CCOCC2)c(C)n1C1CC1 | 0.817% | 
12 | COc1ccc(C(O)P(=O)(Oc2ccccc2)Oc2ccccc2)cc1 (stereo unspecified) | -5.29% [at 383 µM] | 
13 | O=C(O)CN1C(=O)CN=C(c2ccccn2)c2cc(Cl)ccc21 | 1.01% [at 383 µM] | 
14 | COc1cc(-c2ccc(-[n+]3nc(-c4ccccc4)nn3-c3ccc([N+](=O)[O-])cc3)c(OC)c2)ccc1-[n+]1nc(-c2ccccc2)nn1-c1ccc([N+](=O)[O-])cc1 |  | 56.2 µM (active)
15 | O=C1NC(=O)C(=Cc2ccc3ccccc3c2)C(=O)N1 | -10.3% [at 383 µM] | 
16 | OC12C3C4CC5C6C4C1C6C(C53)N2CCc1cccc(F)c1 (stereo unspecified) | 2.72% | 
